Many of the other results were omitted from the sample, so hits are more common in it than they were.
Shiga toxin inh: inhibitors of Shiga toxin in Vero cells | AID 2315 | Vero cells, Shiga toxin protein synthesis inhibition reporter | actives 9.2% (n = 290,000) | inhibition, % at 38.7 µM; in the data active = inhibition mostly above about 28%, no sharp cut-off; inactive = mostly below about 43%; note: 0% is about no effect
SARS PLP yeast: SARS-CoV PLP inhibition in yeast. actives 0.19% (n = 330,000). S. cerevisiae expressing SARS-CoV PLpro, growth rescue. Potency, µM (top dose mostly 32.9 µM), for the others: top-dose activity, positive = growth rescue, actives largely listed as activators. AID 485353; calls by dose curve; note: potency is the fitted concentration of half-maximal effect; 0% is about no effect; nearly all actives have a fitted effect of over 55% in size
AmpC inh detg: AmpC beta-lactamase inhibition with detergent present; P00811; AmpC hydrolysis of nitrocefin, absorbance 480 nm, 0.01% Triton; Potency, µM (top dose mostly 114 µM), for the others: at the highest dose activity change, negative = inhibition, usual class: inhibitors; actives 0.041% (n = 370,000); AID 485294;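 note: potency is the fitted concentration of half-maximal effect; 0% = no-compound wells and -100% = no-enzyme wells; nearly all actives have a fitted effect of over 25% in size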
Target sequence (P00811 whole entry, looked up): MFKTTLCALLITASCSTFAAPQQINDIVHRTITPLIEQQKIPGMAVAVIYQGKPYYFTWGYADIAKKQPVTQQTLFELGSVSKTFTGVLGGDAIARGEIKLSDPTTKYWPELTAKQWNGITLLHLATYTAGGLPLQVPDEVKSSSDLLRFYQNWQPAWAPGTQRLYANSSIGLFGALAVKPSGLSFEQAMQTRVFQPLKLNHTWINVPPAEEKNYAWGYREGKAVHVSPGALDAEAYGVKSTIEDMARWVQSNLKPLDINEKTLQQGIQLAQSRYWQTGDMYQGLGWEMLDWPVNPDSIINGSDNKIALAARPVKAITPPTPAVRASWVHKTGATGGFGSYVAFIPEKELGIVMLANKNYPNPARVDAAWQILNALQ
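AmpC (5.3 nM in the dispensed reagent) in 20 mM phosphate pH 7.0 with 0.01% (detergent screen) or 0.0001% Triton X-100 was preincubated with compounds for 15 min at room temperature. Nitrocefin was then added from an 800 uM solution, and hydrolysis was followed at 480 nm.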
AmpC no deterg: inhibitors of E. coli AmpC beta-lactamase without detergent | AmpC nitrocefin hydrolysis, absorbance 480 nm, 0.0001% Triton | Potency, µM (titrated, usually from 57.1 µM), for inactives: at the top dose activity change, negative = inhibition, hits mostly inhibitors | AID 485341 | actives 0.52% (n = 330,000) | P00811;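 note: potency is the fitted concentration of half-maximal effect; plate controls were no compound for no effect and no enzyme for full effect; nearly all actives have a fitted effect of over 20% in size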
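AmpC (5.3 nM in the dispensed reagent) in 20 mM phosphate pH 7.0 with 0.01% (detergent screen) or 0.0001% Triton X-100 was preincubated with compounds for 15 min at room temperature. Nitrocefin was then added from an 800 uM solution, and hydrolysis was followed at 480 nm.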
AMA1 RON2 block: inhibitors of Plasmodium falciparum AMA1-RON2 interaction; AID 720542; actives 0.2% (n = 360,000); AlphaScreen AMA1-biotinylated RON2 peptide binding; Potency, µM (highest dose often 58.2 µM), for inactives: at the highest dose activity change, negative = inhibition, hits mostly inhibitors;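 note: potency is the fitted concentration of half-maximal effect; 0% = vehicle wells and -100% = peptide control; nearly all actives have a fitted effect of over 45% in size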
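AMA1 (3D7) with his tag at 25 nM final met compounds first, then biotinylated RON2 peptide at 25 nM; detection used donor plus acceptor beads, 10 µg/mL apiece, read by AlphaScreen after 30 min at room temperature.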
Cycloheximide cs: affects cycloheximide protein synthesis inhibition readout, counter-screen; max response, %; cell reporter, cycloheximide protein synthesis inhibition counterscreen; actives 12% (n = 300,000); in the data active = max response mostly above about 13%, no sharp cut-off; inactive = mostly below about 14%; note: read at 38.3 µM for the half of the compounds with a filed dose; 0% is about no effect
Starred values were filed as active, the others as inactive; ? = inconclusive; · = no result given; + = active, no number; [ ] = another dose, or the depositor's remark. Unless noted, calls come from the whole dose curve; as a rule, active = well fitted curve in the direction sought with a large enough effect; inconclusive = small, poorly fitted or top-dose-only effect, or another doubt; inactive = no such curve, though single readings can be large; an effect the other way counts as inactive or inconclusive.

SMILES	Shiga toxin inh	SARS PLP yeast	AmpC inh detg	AmpC no deterg	AMA1 RON2 block	Cycloheximide cs
CSC1=NSC2=NC(=O)/C(=C\c3ccc(OC(=O)c4ccco4)cc3)C(=N)N12	34*	-1%	4%	-44%	44%	19*
C[C@@H]1[C@@H](Sc2ccccc2)CC(=O)O[C@@H]1c1ccc(-c2ccccc2)cc1	82*	·	·	·	24%	63*
O=C1C(Cl)=C(NCCCO)C(=O)c2ccccc21	13	-10%	?	-15%	-9%	14*
CCCc1nc(C(C)(C)O)c(C(=O)O)n1Cc1ccc(-c2ccccc2-c2nn[nH]n2)cc1	-9	5%	45µM*	-57%	·	-1
Cc1c(N(C)S(=O)(=O)c2ccc(Cl)c(C(=O)NCC3CCCO3)c2)c(=O)n(-c2ccccc2)n1C (centres undefined)	·	·	·	·	5%	·
Cc1cc(C(=O)Nc2cc(C(C)(C)C)on2)c(C)o1	48	0%	3%	-26%	0%	39*
CC(=O)c1cccc(NC(=S)NC(=O)c2ccc(Cl)cc2)c1	65*	12%	-7%	-26%	0%	63*
Cc1ccc(S(=O)(=O)N2CCN(C(=O)COC(=O)CNC(=O)c3ccc(Cl)cc3Cl)CC2)c(C)c1	·	·	·	·	-11%	·
COc1ccc(-c2cc(C(F)(F)F)nc(NCCc3ccccc3)n2)cc1	·	·	15%	·	·	·
Cc1cccc(Cn2cc(S(=O)(=O)c3ccccc3)c(=O)c3cc(F)c(N4CCOCC4)cc32)c1	·	·	5%	·	·	·
CCOc1ccccc1NC(=O)CCC(=O)O	21	0%	-6%	-20%	19%	2
COc1cccc(Nc2nnc(SCC(=O)N3CCOCC3)s2)c1	73	-2%	-4%	4%	-7%	16*
CCCCOC(=O)c1ccc(OC(=O)c2cccnc2)cc1	33*	15%	-10%	-4%	-7%	24*
COc1ccc(C(C(=O)NC2CCCC2)N(C(=O)c2csnn2)C2CC2)cc1 (centres undefined)	3	-1%	-9%	2%	7%	-4
NC1=NC(=O)/C(=C\c2ccco2)S1	-5	1%	-13%	-21%	1%	17*
CCCC(=O)Nc1c(C(=O)OCC)[nH]c2ccccc12	-5	3%	5%	20µM*	0%	7
Cc1cccc(C2c3[nH]c4ccccc4c3CCN2C(=O)c2cc(C(C)C)nc(N)n2)n1 (centres undefined)	16	0%	4%	125%	-2%	7
COc1ccc(/C(N)=N/OC(=O)Cc2ccccc2OC)cc1	36*	-7%	-8%	-22%	30%	39*
O=C(CSc1nnc(NC(=O)c2ccccc2[N+](=O)[O-])s1)NC1CCCC1	·	·	·	·	-1%	·
O=C(CN1CCCC1=O)NC1CCCc2c1cnn2-c1cc(F)cc(F)c1 (centres undefined)	26	14%	0%	-18%	3%	22*
Cc1ccc(NC(=O)Cc2noc3ccccc23)c(C)c1	32*	-35%	?	-15%	6%	12
O=C(CSc1nnnn1-c1ccc2c(c1)OCO2)NCc1cccs1	+	0%	-8%	-17%	0%	27*
COc1ccc2nc(NC(=O)c3cccnc3SC)sc2c1	35*	-47%	?	-13%	-15%	61*
COc1ccc(NC(=O)CNC(=O)c2c(C)nn(C)c2Cl)cc1	-20	0%	?	-40%	-4%	0
O=C(Nc1ccc(O)cc1)c1ccccc1OCc1ccccc1	-1	1%	-4%	-44%	-4%	12
SMILES	Shiga toxin inh	SARS PLP yeast	AmpC inh detg	AmpC no deterg	AMA1 RON2 block	Cycloheximide cs
COc1cccc(CN(C)Cc2c(O)ccc3ccccc23)c1	24*	-3%	?	-21%	0%	26
Cc1ccc2c(c1)NC(=O)C(CC(=O)O)O2 (centres undefined)	-6	7%	?	-10%	-7%	-5
CSc1ncccc1C(=O)Nc1nc(C(C)(C)C)cs1	18*	-3%	1%	-30%	-11%	21*
CC(C)Cc1ccc(-c2ccc3nccn3c2)cc1	·	·	·	·	18%	·
O=C(Oc1ccc(C(=S)N2CCCCC2)cc1)c1ccccc1F	-20	0%	1%	-8%	-1%	-3
COCC(=O)Nc1cccc(-c2nc3cccnc3s2)c1	·	·	6%	·	·	·
Cc1cc(NC(=O)/C=C/c2ccc(F)cc2)n(-c2nc3ccccc3[nH]2)n1	12	-17%	-20%	-9%	79%	9
COc1ccccc1C=NNC(=O)NN=Cc1ccccc1OC	·	·	·	·	55%	·
CCOC(=O)c1sc2nc(OCCN3CCOCC3)cc(C)c2c1N	·	·	·	·	-1%	·
Fc1ccc(-c2noc(C3CCN(Cc4cccnc4)CC3)n2)cc1	28*	7%	-5%	26%	-19%	19*
CCOC(=O)Cc1ccc(NC(=O)c2cccc([N+](=O)[O-])c2)cc1	62*	-1%	2%	-16%	-6%	21*
CCC(=O)NC(c1ccccc1)c1nc2ccccc2[nH]1 (centres undefined)	68*	5%	2%	-13%	6%	44*
CC(Oc1ccccc1)C(=O)NC1C(=O)N2C1SC(C)(C)C2C(=O)O (centres undefined)	-6	0%	35µM*	?	0%	-1
COc1cc(OC)c2c(-c3ccccc3)cc(=O)oc2c1C(CC(=O)N1CCOCC1)c1ccc(N(C)C)cc1 (centres undefined)	-12	1%	6%	169%	?	14
CCOc1ccc2nc(SCc3ccc(F)cc3)sc2c1	36*	-19%	-14%	-18%	-8%[2.32 µM]	37*
COc1ccc(NC(=O)Cc2csc(C)n2)cc1	·	·	18%	·	·	·
CCc1[nH]nc(C(=O)N2CCCC(Nc3cccc(F)c3)C2)c1C (centres undefined)	66*	0%	-7%	19%	-8%	31*
Fc1ccccc1NC(=S)Nc1ccc(Br)cc1	18*	-23%	0%	-22%	30%	17*
O=C(Cn1cc(S(=O)(=O)c2ccc(F)cc2)c(=O)c2cc3c(cc21)OCO3)Nc1ccccc1	·	·	-1%	·	·	·
Cc1ccc(-n2ncc3c2CC(C)(C)CC3NC(=O)c2ccccn2)cc1 (centres undefined)	-2	-11%	-9%	92%	-3%	21*
O=C(c1cccs1)N1CCn2c1nc1ccccc12	56*	?	?	-14%	-7%	41*
Cc1ccc(NC(=O)Nc2cccc(C)n2)cc1	103*	-4%	-19%	-21%	5%	49*
CC1CN(CCOc2ccccc2C(C)C)CC(C)O1 (centres undefined)	·	4%	-5%	31%	20µM*	-2
Cc1cccc(CSC2=NN3CCCC(=O)N=C3S2)c1	56*	-28%	-9%	0%	-4%	43*

Screening data deposited in PubChem BioAssay by National Center for Advancing Translational Sciences (NCATS).
